Reference: publication PMC4336329 (PLoS ONE, 2015)
Among all 310,000 compounds or so, about 14,000 (4.5%) showed an effect of 50% or more. The effect is printed as a negative number. Only a selection was taken, and strong results are over-represented in it overall.

Each compound was assayed against human ether-à-go-go-related gene (hERG) potassium channel (human, UniProt Q12809) (assay: primary screen, population patch clamp on CHO cells stably expressing hERG; higher = less effect of the substance).
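Also: peak tail current of the secondary pulse compared with the same well before compound.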

human ether-à-go-go-related gene (hERG) potassium channel, sequence (Q12809 whole entry, looked up): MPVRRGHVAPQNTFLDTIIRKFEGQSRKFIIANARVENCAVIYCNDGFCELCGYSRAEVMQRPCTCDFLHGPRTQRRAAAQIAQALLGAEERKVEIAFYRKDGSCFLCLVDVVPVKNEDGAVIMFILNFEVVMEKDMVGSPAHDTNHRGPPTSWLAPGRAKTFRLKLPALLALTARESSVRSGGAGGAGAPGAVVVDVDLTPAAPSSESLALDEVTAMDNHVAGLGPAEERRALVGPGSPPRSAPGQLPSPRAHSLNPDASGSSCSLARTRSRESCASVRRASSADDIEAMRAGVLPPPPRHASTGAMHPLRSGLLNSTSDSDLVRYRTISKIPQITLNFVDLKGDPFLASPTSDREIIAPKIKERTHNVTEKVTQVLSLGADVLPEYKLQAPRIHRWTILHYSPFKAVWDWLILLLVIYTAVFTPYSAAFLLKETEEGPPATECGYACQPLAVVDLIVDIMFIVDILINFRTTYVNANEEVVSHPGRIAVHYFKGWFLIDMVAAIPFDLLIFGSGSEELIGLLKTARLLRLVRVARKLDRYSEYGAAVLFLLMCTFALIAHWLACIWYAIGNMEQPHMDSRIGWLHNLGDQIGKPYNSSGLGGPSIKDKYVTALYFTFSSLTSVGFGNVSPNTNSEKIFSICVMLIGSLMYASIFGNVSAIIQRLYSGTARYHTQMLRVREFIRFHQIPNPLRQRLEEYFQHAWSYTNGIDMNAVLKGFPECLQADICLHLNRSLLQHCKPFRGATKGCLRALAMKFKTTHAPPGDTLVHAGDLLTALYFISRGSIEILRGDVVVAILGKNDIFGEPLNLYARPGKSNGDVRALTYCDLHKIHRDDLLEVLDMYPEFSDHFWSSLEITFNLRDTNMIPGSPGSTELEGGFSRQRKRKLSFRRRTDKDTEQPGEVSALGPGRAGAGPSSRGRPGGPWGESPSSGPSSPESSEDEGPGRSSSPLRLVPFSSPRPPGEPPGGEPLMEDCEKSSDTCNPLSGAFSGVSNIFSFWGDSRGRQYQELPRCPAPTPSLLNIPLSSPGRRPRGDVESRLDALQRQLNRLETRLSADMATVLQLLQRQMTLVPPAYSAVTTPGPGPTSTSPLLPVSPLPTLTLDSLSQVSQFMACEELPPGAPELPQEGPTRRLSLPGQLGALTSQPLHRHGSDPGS

Row | Structure (SMILES) | hERG current change (%, negative = inhibition) at 10uM
1 | COC(=O)Nc1nn(-c2ccc(C)cc2)c(=O)c(C#N)c1C | 11.2%
2 | CC(CCc1ccc(O)cc1)NCc1ccc(Br)cc1 (stereo not drawn) | -76.2%
3 | CCN(CC)c1ccc(/C=C(/C#N)C(=O)NCc2ccccc2)o1 | 2.6%
4 | COC(=O)CSc1nc(NC(C)=O)nc(C)c1Br | 9.72%
5 | O=C1CC2(CCN(S(=O)(=O)c3ccccc3)CC2)Oc2ccccc21 | -84.6%
6 | O=C(NCc1cccc(Cl)c1)C1=CC=CN2CCS(=O)(=O)N=C12 | -5.54%
7 | Cl.N=c1sccn1CC(=O)Nc1ccc(S(=O)(=O)N2CCOCC2)cc1 | -5.32%
8 | C1CCC(n2nnnc2CN2CCCC2)CC1 | -1.31%
9 | CCOC(=O)C1(Cc2ccc(OC)cc2)CCN(C(=O)c2cncs2)CC1 | -17.6%
10 | CCOC(=O)N1CCN(C(=O)c2ccc(C)c(S(=O)(=O)N3CCCCC3)c2)CC1 | -46%
11 | Cc1ccc(OCCC(=O)OCC(=O)Nc2ccc3[nH]c(=O)[nH]c3c2)cc1 | -20.3%
12 | Cc1cccc(OCC(=O)N/N=C2/SCC(=O)N2Cc2ccco2)c1 | -25.4%
13 | Cn1nc(-c2ccc(NCCO)c([N+](=O)[O-])c2)c2ccccc2c1=O | -2.29%
14 | Cc1nn(Cc2ccccc2Cl)c2sc(C(=O)NCCCn3ccnc3)cc12 | -82.6%
15 | Nc1nnnn1CC(=O)N/N=C/c1ccc(-c2cccc(Cl)c2)o1 | 8.79%
16 | CC1=NN(C(=O)c2cccc(Cn3nc(C)c([N+](=O)[O-])c3C)c2)C(O)(C(F)(F)F)C1 (stereo not drawn) | 0.484%
17 | COc1ccc(CNC(=S)NCc2ccc(F)cc2)cc1OC | -0.604%
18 | CC(=O)N1CCN(Cc2nc3cc([N+](=O)[O-])ccc3n2C)CC1 | -4.94%
19 | CN1CCN(CCCC(=O)c2ccc(C3CCCC3)cc2)CC1.Cl.O | -50%

Row | Structure (SMILES) | hERG current change (%, negative = inhibition) at 10uM
20 | O=C(NC1CC1)c1ccc(-c2nc3ccccc3s2)s1 | 10.7%
21 | C/C(=N\NC1=NCCN1)c1ccc(N)c([N+](=O)[O-])c1 | -15.2%
22 | CCCn1c(O)c(/C=C2\C=NN=C2c2ccccc2)sc1=S | 7.93%
23 | COc1cccc(NC(=O)c2c(F)cccc2F)c1 | -6.78%
24 | CCOc1ccccc1CNS(=O)(=O)c1cc(-c2cc(C)no2)ccc1C | -19%
25 | O=C(O)C(=O)O.O=C1CCCN1CN1CCCCC1 | 0.00358%
26 | CCCCCc1cc(=O)oc2c(C(CCN(CC)CC)c3cc(OC)c(OC)c(OC)c3)c(OC)cc(OC)c12 (stereo not drawn) | -38.2%
27 | CCn1c(SCC(=O)Nc2ccc3c(c2)OCO3)nnc1-c1ccccc1O | 7.21%
28 | CC1CCCCC1NC(=O)CN1CCC(NC(=O)c2ccc([N+](=O)[O-])cc2)CC1 (stereo not drawn) | 2.55%
29 | O=C(CN1CCCCC1)N1CCCc2ccccc21.O=C(O)C(=O)O | 2.82%
30 | CC1CCN(CCCNC(=O)c2cc3c(Cl)nc4ccccc4c3s2)CC1 | -66.2%
31 | CC(=O)NC(=O)COC(=O)/C=C/c1c(C)nn(Cc2c(Cl)cccc2Cl)c1Cl | -2.82%
32 | Cc1ccc(CN2CCN(/N=C/c3cccs3)CC2)cc1 | -38%
33 | Cc1ccc(NC(=O)CSCC(=O)Nc2ccccc2N2CCCC2)cc1 | -13.6%
34 | Cc1cccc(C(=O)N2CCCC(N3CCN(c4cccc(Cl)c4)CC3)C2)n1 (stereo not drawn) | -17.5%
35 | CCC(C)n1c(SCC(=O)Nc2cc(C(C)(C)C)nn2-c2ccccc2)nc2ccccc2c1=O (stereo not drawn) | 3.57%
36 | CCCCn1c(N)c(C(=O)NCCN2CCOCC2)c2nc3ccccc3nc21 | -64.1%
37 | COc1ccc(OCC(O)Cn2c(Br)nc3c2c(=O)[nH]c(=O)n3C)cc1 (stereo not drawn) | -12.6%
38 | Cc1cc(C(=O)CCl)c(C)n1-c1cccc(S(=O)(=O)N2CCOCC2)c1 | -77.4%

Row | Structure (SMILES) | hERG current change (%, negative = inhibition) at 10uM
39 | Cc1ccc(-c2nnc(N3CCN(C(=O)COc4ccccc4)CC3)c3ccccc23)cc1 | -52.1%
40 | COc1ccc(CCN(C)c2ccc(C(N)=O)cc2[N+](=O)[O-])cc1OC | -6.3%
41 | O=C1CC(Sc2nnc(-c3ccccc3)o2)C(=O)N1c1ccccc1 (stereo not drawn) | 3.12%
42 | COc1ccc(NC(=O)[C@H](NC(=O)[C@@H]2Cc3ccccc3CN2)c2ccccc2)cc1 | -50.3%
43 | CC1(C)Cc2cccc(OCC(=O)OCC(=O)c3ccccc3)c2O1 | 1.43%
44 | Cc1nn(CCC#N)c(NC(=O)c2ccccc2)c1P(=O)(Nc1ccc(Br)cc1)N1CCOCC1 (stereo not drawn) | 20.6%
45 | O=C(N/N=C/c1cccc(F)c1)c1csc2c1CCCC2 | -30%
46 | CN(c1ccc(C(=O)NCc2ccncc2)cc1)S(=O)(=O)c1ccc(Cl)cc1 | -52.1%
47 | COc1cccc2sc(N(CCCN(C)C)C(=O)CCS(=O)(=O)c3ccccc3)nc12 | -62.7%
48 | COc1ccc(N2CCN(C3CCCN(Cc4ccc(F)cc4)C3)CC2)cc1 (stereo not drawn) | -32.8%
49 | COc1ccc(C(O)P(=O)(OCc2ccccc2)c2ccc(N(C)C)cc2)cc1 (stereo not drawn) | 15.4%
50 | CC1C(=O)N2CCCc3cc(NC(=O)C4CCCCC4)cc1c32 (stereo not drawn) | 4.17%
51 | COC(=O)c1ccc(N2CCN(C)CC2)c(NC(=O)COc2ccc(OC)cc2)c1 | -53.5%
52 | COc1nccnc1NS(=O)(=O)c1ccc(NCc2ccccc2O)cc1 | 7.4%
53 | Cc1ccc(-n2nnnc2SCc2ccc(C(=O)O)cc2)cc1C | -70.7%
54 | CCCCc1ccc(N=N/C(C(=O)Nc2ccccc2OC)=C(/C)O)cc1 | -8.51%
55 | NC(=S)Cc1ccc(Cl)cc1Cl | 18.8%
56 | CCCc1cc(N2CCCC(C(=O)NCc3ccc4c(c3)OCO4)C2)n2ncnc2n1 (stereo not drawn) | -78.4%
57 | CCOc1ccc(S(=O)(=O)NCCC(=O)N2CCN(c3ncccn3)CC2)cc1 | -8.57%
